This assay in a line: reversal of MRP1-mediated doxorubicin resistance, primary screen, H69AR cells, doxorubicin co-treatment (AID 602).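 For differential viability (reversal): larger differential means the compound sensitizes cells more to doxorubicin.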 The note with it: CellTiter-Glo, 72 h, at 10 µM; for differential viability (reversal): stronger effect = higher value. Background: Cellular ATP, detected with luciferase, serves as a proxy for viable cell number.
Setting [1] is: H69AR cells + 2 uM doxorubicin, measured here: viability with 2 uM doxorubicin, stronger effect = lower value.
The mark [2] stands for this setting: H69AR cells, measured here: cytotoxicity without doxorubicin.

The structures appear in SMILES notation. Out of some 85,000 compounds screened, about 35 (0.04%) were called active.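 Rule for the calls: active = viability drop by adding the cancer drug above about 55%, with treated viability meeting a 40% cutoff (limit read from the data); inactive = the rest, inconclusive results apart.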 What follows is part of a selection rich in actives, with near analogues and random picks from the rest.

For orientation: viability means a read-out of living cells in per cent, often relative to untreated cells. For the compound `Cc1nnc(NCCO)c2ccccc12`, where the note is “H69AR cells + 2 uM doxorubicin”, the differential viability (reversal) was 7.47% (inactive). Also, the viability is 82.3% under setting [1] and 89.8% under setting [2].

Take `COC(=O)CCSc1cc([N+](=O)[O-])cc2c1c(C1OCCS1)nn2-c1ccccc1` (centres undefined): the differential viability (reversal) (H69AR cells + 2 uM doxorubicin) is -2.64% (inactive). The viability under setting [1] stood at 101% and the viability under setting [2] amounted to 98.2%.

On to `Cn1ccs/c1=N\S(=O)(=O)c1ccc(C(C)(C)C)cc1`, for which, under “H69AR cells + 2 uM doxorubicin”, the differential viability (reversal) was 11.8% (inactive). Also, the viability was 77.6% under setting [1] and 89.4% under setting [2].

Regarding `CC1(C)CCc2nc(SCc3ccccc3)c(C#N)cc2C1`, the differential viability (reversal) (H69AR cells + 2 uM doxorubicin) is 3.69% (inactive). Further, the viability under setting [1] was found to be 77.7% and the viability under setting [2] worked out at 81.4%.

As for `CCCc1nc(NCc2ccc3c(c2)OCO3)c2nnn(Cc3ccccc3Cl)c2n1`, the differential viability (reversal) (H69AR cells + 2 uM doxorubicin) is 1.6% (inactive). Moreover, the viability under setting [1] was found to be 23% and the viability under setting [2] amounted to 24.6%.

As to `CCOc1nc(NCCN2CCOCC2)nc(Nc2ccc(C)cc2)n1`, for the setting “H69AR cells + 2 uM doxorubicin”, the differential viability (reversal) is 15.7% (inactive). In addition, the viability came out at 76.1% under setting [1] and 91.8% under setting [2].

Take `Cc1[nH]n(-c2ccc([N+](=O)[O-])cc2)c(=O)c1C=NCCN1CCN(C(=O)c2ccccc2F)CC1`: the differential viability (reversal) (H69AR cells + 2 uM doxorubicin) is -1.07% (inactive). Also, the viability by setting is: under setting [1], 40.5%; under setting [2], 39.4%.

Turning to `COc1ccc(-n2c(C)csc2=S)cc1`, the differential viability (reversal) (H69AR cells + 2 uM doxorubicin) was -2.75% (inactive). The viability under setting [1] is 89.3% and the viability under setting [2] turned out to be 86.6%.

Regarding `Cc1cc(O)cc(O)c1C(=O)Cc1cnn(-c2ccccc2)c1`, the differential viability (reversal) (H69AR cells + 2 uM doxorubicin) is 13% (inactive). For the same compound, the viability turned out to be 66.8% under setting [1] and 79.8% under setting [2].

Consider `Cc1[nH]n(-c2cccc(Cl)c2)c(=O)c1/C=N/n1c(C)nc2ccccc2c1=O`, for which the differential viability (reversal) (H69AR cells + 2 uM doxorubicin) was -32.9% (inactive). The viability reads like this: under setting [1], 62%; under setting [2], 29.1%.

On to `Cc1ccc(F)c(NC(=O)CCc2ccccc2)c1`, for which the differential viability (reversal) (H69AR cells + 2 uM doxorubicin) was 2.31% (inactive). In addition, the viability was found to be 95.5% under setting [1] and 97.8% under setting [2].

In the case of `Cc1csc(OCC(=O)Nc2ccc(C)c(C)c2)n1`, the differential viability (reversal) (H69AR cells + 2 uM doxorubicin) was 0.06% (inactive). Also, the viability runs as follows: under setting [1], 107%; under setting [2], 107%.

With `O=C(CSc1nnc(-c2cccnc2)n1CCc1ccccc1)NCc1ccccc1`, the differential viability (reversal) (H69AR cells + 2 uM doxorubicin) is 20.9% (inactive). In addition, the viability is 68.7% under setting [1] and 89.6% under setting [2].

On to `CCOC(=O)c1cnc(SCC(=O)Nc2ccccc2C(=O)OC)nc1N`, for which the differential viability (reversal) (H69AR cells + 2 uM doxorubicin) is 2.9% (inactive). Moreover, the viability under setting [1] was determined as 84.2% and the viability under setting [2] was 87.2%.

In the case of `O=C1C2C3C=CC(C4CC34)C2C(=O)N1/N=C/c1ccc(-c2ccccc2[N+](=O)[O-])o1` (centres undefined), under “H69AR cells + 2 uM doxorubicin”, the differential viability (reversal) was 16.1% (inactive). The viability was determined as 70.3% under setting [1] and 86.5% under setting [2].

For `CCOC(=O)C(C)Sc1nc2ccccc2c(=O)n1CC1CCCCC1` (centres undefined), the differential viability (reversal) (H69AR cells + 2 uM doxorubicin) is 7.81% (inactive). For the same compound, the viability was 74.6% under setting [1] and 82.4% under setting [2].

As to `Cc1nnc(NC(=O)CCCOc2ccccc2)s1`, the differential viability (reversal) (H69AR cells + 2 uM doxorubicin) is 12.8% (inactive). Besides, the viability reads like this: under setting [1], 80.9%; under setting [2], 93.7%.

For `Cc1cccc(NC(=O)C2CC(=O)OC23CCCC3)c1` (centres undefined), the differential viability (reversal) (H69AR cells + 2 uM doxorubicin) is 6.22% (inactive). The viability is, setting by setting: under setting [1], 95.5%; under setting [2], 102%.

Regarding `CS(=O)(=O)N(CC(O)Cn1c2ccccc2c2ccccc21)c1cccc2ccccc12` (centres undefined), where the note is “H69AR cells + 2 uM doxorubicin”, the differential viability (reversal) was -10.3% (inactive). For the same compound, the viability is, setting by setting: under setting [1], 12%; under setting [2], 1.71%.

Consider `Cc1nnc(SCC(=O)NC2CCCC2)s1`, for which the differential viability (reversal) (H69AR cells + 2 uM doxorubicin) was 7.72% (inactive). Moreover, the viability was found to be 107% under setting [1] and 115% under setting [2].

Consider `CCOC(=O)c1ccc(COC(=O)CCc2nc(-c3ccccc3)c(-c3ccccc3)o2)cc1`, for which, under “H69AR cells + 2 uM doxorubicin”, the differential viability (reversal) was -11.9% (inactive). The viability reads like this: under setting [1], 83.3%; under setting [2], 71.4%.

For `CCOC(=O)N1CCC(Nc2c(NCCCN3CCN(CC)CC3)c(=O)c2=O)CC1`, the differential viability (reversal) (H69AR cells + 2 uM doxorubicin) was 2.1% (inactive). The viability amounted to 109% under setting [1] and 112% under setting [2].

`O=C(Nc1ccc(F)c(Cl)c1)C1CCN(S(=O)(=O)c2cccnc2)CC1`: the differential viability (reversal) (H69AR cells + 2 uM doxorubicin) was 1.44% (inactive). Moreover, the viability runs as follows: under setting [1], 70.3%; under setting [2], 71.8%.

Consider `Cc1ccc(CN(N=Nc2nonc2N)c2nonc2N)c(C)c1`, for which the differential viability (reversal) (H69AR cells + 2 uM doxorubicin) was 2.63% (inactive). In addition, the viability was found to be 76.9% under setting [1] and 79.6% under setting [2].

With `Cc1ccc(OCc2nnc(NC(=O)OCC(C)C)s2)cc1`, the differential viability (reversal) (H69AR cells + 2 uM doxorubicin) was 9.33% (inactive). In addition, the viability by setting is: under setting [1], 92.3%; under setting [2], 102%.

With `CCOc1ccc2c(c1)C(c1ccc(C)cc1)=NNC(c1ccc(C)cc1)=N2`, where the note is “H69AR cells + 2 uM doxorubicin”, the differential viability (reversal) was -43% (inactive). Also, the viability by setting is: under setting [1], 64%; under setting [2], 21%.

With `COC(=O)C1=C(Nc2ccc(C)cc2)C=C(C)C(C(=O)OC)C1c1ccc(F)cc1` (centres undefined), the differential viability (reversal) (H69AR cells + 2 uM doxorubicin) was -31.5% (inactive). In addition, the viability under setting [1] was determined as 43.6% and the viability under setting [2] is 12.1%.

Turning to `COc1ccc(Nc2nc(=O)[nH]nc2C)cc1`, the differential viability (reversal) (H69AR cells + 2 uM doxorubicin) was -5.85% (inactive). The viability came to 101% under setting [1] and 95.5% under setting [2].

For the compound `CCCCN1C(=O)/C(=C2/C=CC=CN2C)SC1=S`, the differential viability (reversal) (H69AR cells + 2 uM doxorubicin) is 1.69% (inactive). The viability under setting [1] was 88.5% and the viability under setting [2] was 90.2%.

Take `CCC(C)(C)n1nnnc1CN1CCN(c2nc3ccc(C)cc3cc2C#N)CC1`: the differential viability (reversal) (H69AR cells + 2 uM doxorubicin) was 0.16% (inactive). Moreover, the viability stood at 81.3% under setting [1] and 81.4% under setting [2].

In the case of `COC(CNC(=O)Cn1ncc2ccsc2c1=O)OC`, the differential viability (reversal) (H69AR cells + 2 uM doxorubicin) was -2.17% (inactive). The viability reads like this: under setting [1], 103%; under setting [2], 101%.

With `Cc1ccc(N(CC(=O)Nc2cc(C)cc(C)c2)S(=O)(=O)c2cccc3nonc23)cc1`, the differential viability (reversal) (H69AR cells + 2 uM doxorubicin) was -3.92% (inactive). Besides, the viability amounted to 101% under setting [1] and 96.6% under setting [2].

On to `Cc1ccc2cc(CCNC(=O)c3ccc4c(c3)OCO4)c(=O)[nH]c2c1`, for which, where the note is “H69AR cells + 2 uM doxorubicin”, the differential viability (reversal) is -5.04% (inactive). Also, the viability worked out at 84.9% under setting [1] and 79.8% under setting [2].

For `COc1ccc(C2C(C#N)=C(/N=C/N3CCOCC3)OC3=C2C(=O)CC(C)(C)C3)cc1OC` (centres undefined), the differential viability (reversal) (H69AR cells + 2 uM doxorubicin) was 12.9% (inactive). The viability reads like this: under setting [1], 83.8%; under setting [2], 96.7%.

Take `O=C(NCc1cccnc1)Nc1ccccc1F`: the differential viability (reversal) (H69AR cells + 2 uM doxorubicin) was -0.98% (inactive). Besides, the viability came to 99.8% under setting [1] and 98.8% under setting [2].

On to `CC/C(O)=N\S(=O)(=O)c1ccc(N=NN(C)C)cc1`, for which the differential viability (reversal) (H69AR cells + 2 uM doxorubicin) is -1% (inactive). For the same compound, the viability is, setting by setting: under setting [1], 86.7%; under setting [2], 85.7%.

On to `CCCC(C)C(=O)Nc1ccc(NC(C)=O)cc1` (centres undefined), for which the differential viability (reversal) (H69AR cells + 2 uM doxorubicin) was 22.1% (inactive). For the same compound, the viability runs as follows: under setting [1], 80.5%; under setting [2], 103%.

With `O=C(c1ccc2c(c1)OCO2)N1CCN(C(=O)c2ccco2)CC1`, the differential viability (reversal) (H69AR cells + 2 uM doxorubicin) was 18.9% (inactive). For the same compound, the viability is 73% under setting [1] and 91.9% under setting [2].
